Experimental data: PubChem BioAssay (Tox21)
Results filed as inconclusive are left out. Active and inactive are the calls of the source. Unless noted, calls follow the shape of the dose curve; as a rule, active = well fitted curve in the direction sought with a large enough effect in the repeat runs; inconclusive = weak or mixed curves; inactive = no such curve, though single readings can be large; an effect the other way counts as inactive or inconclusive.

Assays:
[1] = target: Thyrotropin-releasing hormone receptor (Homo sapiens) (UniProt P34981); assay: qHTS assay to identify small molecule agonists of the thyrotropin-releasing hormone receptor (TRHR) signaling pathway (AID 1346891; calls by dose curve;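 also: HEK293 cells expressing TRHR with calcium dye readout; series mostly up to about 58 µM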)
In short: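 Kinetic fluorescence (3 min, 1 s intervals) reported intracellular calcium after compound transfer onto TRHR-Hek293 cells pre-loaded with dye for 2 h at 37 °C.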

[2] = Human pregnane X receptor (PXR) small molecule agonists, qHTS cell viability counter screen (AID 1346977); also: nearly all actives have a fitted effect of over 50% in size
In short: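 HepG2 cells stably carrying the PXR-Luc reporter are cultured with 5% charcoal-stripped FBS and treated with compounds for 24hr. CellTiter-Fluor is added at 23hr and fluorescence is read after 1hr.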

[3] = Caspase-3/7 induction in HepG2 cells by small molecules, qHTS assay (AID 1346978); also: nearly all actives have a fitted effect of over 15% in size
In short: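 Caspase-3/7 induction was measured by Caspase-Glo 3/7 luminescence (30 min, room temperature) after a 17 hr compound exposure of wild-type HepG2 cells seeded at 2,000 per well and pre-incubated 5 hr.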

[4] = Caspase-3/7 induction in CHO-K1 cells by small molecules, qHTS cell viability counter screen (AID 1346979); also: nearly all actives have a fitted effect of over 35% in size
In short: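 Seeding: 1,500 CHO-K1 cells/well. Rest: 5hr, 37C. Treatment: compounds in DMSO, 16hr. Read: CellTiter-Fluor, 1hr, fluorescence.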

[5] = Caspase-3/7 induction in CHO-K1 cells by small molecules, qHTS assay (AID 1346980); also: nearly all actives have a fitted effect of over 15% in size
In short: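 Luminescent Caspase-Glo 3/7 read (30min, room temperature) quantified apoptosis induction. Cells were wild-type CHO-K1, treated with compound for 17hr at 37 C and 5% CO2.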

[6] = Caspase-3/7 induction in HepG2 cells by small molecules, qHTS cell viability counter screen (AID 1346981); also: series mostly up to about 92 µM; nearly all actives have a fitted effect of over 30% in size
In short: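 Counter screen for cytotoxicity: HepG2 exposed 16 hr to compounds, then CellTiter-Fluor viability signal (fluorescence, 1 hr reagent incubation).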

[7] = target: Nuclear receptor subfamily 1 group I member 2 (Homo sapiens) (UniProt O75469); assay: Human pregnane X receptor (PXR) small molecule agonists, qHTS assay (AID 1346982); also: nearly all actives have a fitted effect of over 35% in size
In short: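 Luminescence (ONE-Glo, 30 min RT) after 24 hr compound exposure of PXR-Luc HepG2 cells; cells rested 5 hr post-plating in 5% charcoal-stripped FBS medium.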
% is scaled to controls: 0 for no effect and ±100 for the full control effect.

Chain of Nuclear receptor subfamily 1 group I member 2 (Homo sapiens) (O75469 whole entry, looked up): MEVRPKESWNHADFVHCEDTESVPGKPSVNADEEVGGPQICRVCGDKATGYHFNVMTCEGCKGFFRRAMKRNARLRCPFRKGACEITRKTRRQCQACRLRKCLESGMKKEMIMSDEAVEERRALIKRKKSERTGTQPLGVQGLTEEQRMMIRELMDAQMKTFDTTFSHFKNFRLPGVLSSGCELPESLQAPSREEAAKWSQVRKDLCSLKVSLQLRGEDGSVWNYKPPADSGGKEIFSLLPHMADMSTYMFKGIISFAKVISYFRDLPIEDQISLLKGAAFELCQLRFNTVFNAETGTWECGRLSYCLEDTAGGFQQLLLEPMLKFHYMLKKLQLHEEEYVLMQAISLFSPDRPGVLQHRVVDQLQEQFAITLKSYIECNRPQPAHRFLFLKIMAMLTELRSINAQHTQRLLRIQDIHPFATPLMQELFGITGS
Chain of Thyrotropin-releasing hormone receptor (Homo sapiens) (P34981 whole entry, looked up): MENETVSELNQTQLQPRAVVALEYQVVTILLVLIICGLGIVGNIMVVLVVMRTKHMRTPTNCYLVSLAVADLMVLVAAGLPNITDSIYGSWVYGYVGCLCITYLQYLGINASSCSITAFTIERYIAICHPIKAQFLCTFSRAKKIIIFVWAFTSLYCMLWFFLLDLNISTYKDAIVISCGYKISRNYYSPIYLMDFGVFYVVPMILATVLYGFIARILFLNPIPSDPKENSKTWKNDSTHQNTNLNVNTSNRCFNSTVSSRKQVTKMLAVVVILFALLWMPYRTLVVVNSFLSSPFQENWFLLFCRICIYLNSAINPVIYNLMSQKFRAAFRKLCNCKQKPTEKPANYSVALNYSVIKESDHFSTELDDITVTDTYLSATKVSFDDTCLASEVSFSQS

COc1ccccc1OCC(O)CN1CCN(CC(=O)Nc2c(C)cccc2C)CC1 (stereo not given)
inactive: outcome [1] | Potency [2] | Potency [3] | Potency [4] | outcome [5] | Potency [6] | Potency [7]

OCCCC1CCCCC1
inactive: outcome [1] | Potency [2] | Potency [3] | Potency [4] | outcome [5] | Potency [6] | Potency [7]

Cc1ccc(Cl)cc1Cl
inactive: outcome [1] | Potency [2] | Potency [3] | Potency [4] | outcome [5] | Potency [6] | Potency [7]

Cc1nc2c([nH]1)c(=O)n(C)c(=O)n2Cc1ccco1
inactive: outcome [1] | Potency [2] | Potency [3] | Potency [4] | outcome [5] | Potency [6] | Potency [7]

CCCCCCOC(=O)CCCCC(=O)OCCCCCC
inactive: outcome [1] | Potency [2] | Potency [3] | Potency [4] | outcome [5] | Potency [6] | Potency [7]

COC(=O)CC(C)=O
inactive: outcome [1] | Potency [2] | Potency [3] | Potency [4] | outcome [5] | Potency [6] | Potency [7]

CC(=O)c1ccccc1O
inactive: outcome [1] | Potency [2] | Potency [3] | Potency [4] | outcome [5] | Potency [6] | Potency [7]

Cc1ccc(C#N)cc1
inactive: outcome [1] | Potency [2] | Potency [3] | Potency [4] | outcome [5] | Potency [6] | Potency [7]

CC(C)CNCC(C)C
inactive: outcome [1] | Potency [2] | Potency [3] | Potency [4] | outcome [5] | Potency [6] | Potency [7]

O=S(O)CO
inactive: outcome [1] | Potency [2] | Potency [3] | Potency [4] | outcome [5] | Potency [6] | Potency [7]

O=Cc1cccc([N+](=O)[O-])c1
inactive: outcome [1] | Potency [2] | Potency [3] | Potency [4] | outcome [5] | Potency [6] | Potency [7]

CS(=O)(=O)O
inactive: outcome [1] | Potency [2] | Potency [3] | Potency [4] | outcome [5] | Potency [6] | Potency [7]

C=COCC1CCC(CO)CC1 (stereo not given)
inactive: outcome [1] | Potency [2] | Potency [3] | Potency [4] | outcome [5] | Potency [6] | Potency [7]

CCCCCCCCCCCCCCCCC
inactive: outcome [1] | Potency [2] | Potency [3] | Potency [4] | outcome [5] | Potency [6] | Potency [7]

COC(=O)CCSCCC(=O)OC
inactive: outcome [1] | Potency [2] | Potency [3] | Potency [4] | outcome [5] | Potency [6] | Potency [7]

CN1CCCC1
inactive: outcome [1] | Potency [2] | Potency [3] | Potency [4] | outcome [5] | Potency [6] | Potency [7]

C=CCOCC(CC)(CO)COCC=C
inactive: outcome [1] | Potency [2] | Potency [3] | Potency [4] | outcome [5] | Potency [6] | Potency [7]

NC(=O)COCCN1CCN(C(c2ccccc2)c2ccc(Cl)cc2)CC1 (stereo not given)
inactive: outcome [1] | Potency [2] | Potency [3] | Potency [4] | outcome [5] | Potency [6] | Potency [7]

CCS(=O)(=O)c1ccc(OC)c(C(=O)OC)c1
inactive: outcome [1] | Potency [2] | Potency [3] | Potency [4] | outcome [5] | Potency [6] | Potency [7]

C[C@H](NC(CCc1ccccc1)C(=O)O)C(=O)N1CCC[C@H]1C(=O)O (stereo not given in full)
inactive: outcome [1] | Potency [2] | Potency [3] | Potency [4] | outcome [5] | Potency [6] | Potency [7]

CCO[Si](CCC1CCC2OC2C1)(OCC)OCC (stereo not given)
inactive: outcome [1] | Potency [2] | Potency [3] | Potency [4] | outcome [5] | Potency [6] | Potency [7]

CC(C)NC(=O)NC(C)C
inactive: outcome [1] | Potency [2] | Potency [3] | Potency [4] | outcome [5] | Potency [6] | Potency [7]

OC1CCCCC1c1ccccc1 (stereo not given)
inactive: outcome [1] | Potency [2] | Potency [3] | Potency [4] | outcome [5] | Potency [6] | Potency [7]

CN(C)CCCNCCCN(C)C
inactive: outcome [1] | Potency [2] | Potency [3] | Potency [4] | outcome [5] | Potency [6] | Potency [7]

O=C(O)CNC(=O)c1ccc([N+](=O)[O-])cc1
inactive: outcome [1] | Potency [2] | Potency [3] | Potency [4] | outcome [5] | Potency [6] | Potency [7]

CC(C(=O)O)c1ccc(CC2CCCC2=O)cc1 (stereo not given)
inactive: outcome [1] | Potency [2] | Potency [3] | Potency [4] | outcome [5] | Potency [6] | Potency [7]

CC/C=C\CC/C=C/CO
inactive: outcome [1] | Potency [2] | Potency [3] | Potency [4] | outcome [5] | Potency [6] | Potency [7]

NCCCNCCSP(=O)(O)O
inactive: activation [1] -0.402% [at 5.23 µM] | activity change, negative = cytotoxicity [2] 7.22% [at 8.39 µM] | caspase activation [3] -1.36% [at 8.39 µM] | activity change, negative = cytotoxicity [4] 5.53% [at 8.39 µM] | caspase-3/7 activation [5] 0.0901% [at 8.39 µM] | activity change, negative = cytotoxicity [6] 1.15% [at 8.39 µM] | activation [7] -4.2% [at 8.39 µM]

CCc1cccc2c(CCO)c[nH]c12
inactive: outcome [1] | Potency [2] | Potency [3] | Potency [4] | outcome [5] | Potency [6] | Potency [7]

O=C1CCCN1C1CCCCC1
inactive: outcome [1] | Potency [2] | Potency [3] | Potency [4] | outcome [5] | Potency [6] | Potency [7]
